dFosB act: enhances mouse delta FosB homodimer DNA binding | P13346 | 340,000 compounds, 0.99% hits | activation, % at 25 µM | purified delta FosB, TAMRA-CDK5 oligo fluorescence polarization; percent of positive-control signal above neutral wells | AID 493131;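 active means mean activation above about 17%, with every replicate also reaching it, limit read from the data, passing the limit was not always enough; inconclusive means only one of the two conditions met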
Target sequence (P13346 whole entry, looked up): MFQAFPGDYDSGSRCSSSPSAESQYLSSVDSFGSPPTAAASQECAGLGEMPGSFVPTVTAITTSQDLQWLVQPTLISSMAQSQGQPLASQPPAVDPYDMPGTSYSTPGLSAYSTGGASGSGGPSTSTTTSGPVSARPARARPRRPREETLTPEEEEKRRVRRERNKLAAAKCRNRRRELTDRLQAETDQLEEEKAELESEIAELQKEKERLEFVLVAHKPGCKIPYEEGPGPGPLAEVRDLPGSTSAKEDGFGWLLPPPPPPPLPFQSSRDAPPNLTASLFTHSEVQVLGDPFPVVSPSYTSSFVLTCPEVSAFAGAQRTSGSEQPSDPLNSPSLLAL
SIRT5 block: inhibitors of human sirtuin-5 desuccinylase | Purified SirT5, succinyl-peptide AMC, trypsin-coupled fluorescence | 330,000 compounds, 1.1% hits | Q9NXA8 | inhibition, % at 15 µM; in the data active means inhibition above about 15%; inconclusive means no clear call, values can overlap the other calls
PglD inh: inhibitors of Campylobacter jejuni PglD acetyltransferase; purified PglD enzyme, DTNB colorimetric CoA detection; inhibition, % at 12.5 µM; 360,000 compounds, 0.098% hits; AID 602405; in the data active means inhibition above about 16%, passing the limit was not always enough; inconclusive means no clear call, values can overlap the other calls
PvdQ inh: P. aeruginosa PvdQ acylase inhibition | purified PvdQ acylase, fluorescence plate reader | inhibition, % at 10 µM | 340,000 compounds, 0.063% hits; in the data active means inhibition above about 30%, passing the limit was not always enough; inconclusive means no clear call, values can overlap the other calls;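 further: 0% = vehicle neutral wells and 100% = reference inhibitor wells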
CDK5 inh: CDK5/p35 (human) kinase inhibition; Recombinant CDK5/p35, ADP-Glo luminescence, 60 min; inhibition, % at 10 µM; Q00535+Q15078; 330,000 compounds, 0.01% hits;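 active means highest replicate inhibition of at least 50% and at least 75% of replicates reaching 50%; inconclusive means only one of the two criteria met; inactive means both criteria failed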;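 further: plate controls were DMSO neutral control for no effect and GW8510 at 10 µM for full effect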
FGF22 binding: shifts melting point of recombinant human FGF22. recombinant FGF22 thermal shift, SYPRO orange fluorescence; percent of sucrose octasulfate shift, DMSO zero. 340,000 compounds, 1.5% hits. AID 651658. Q9HCT0. activity (Tm shift, normalised), % at 9.99 µM;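 active means mean Tm shift, scaled 0 neutral to 100 positive control, at about 1.3% or above, every replicate too, limit read from the data; inconclusive means no clear call, values can overlap the other calls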
Target sequence (Q9HCT0 whole entry, looked up): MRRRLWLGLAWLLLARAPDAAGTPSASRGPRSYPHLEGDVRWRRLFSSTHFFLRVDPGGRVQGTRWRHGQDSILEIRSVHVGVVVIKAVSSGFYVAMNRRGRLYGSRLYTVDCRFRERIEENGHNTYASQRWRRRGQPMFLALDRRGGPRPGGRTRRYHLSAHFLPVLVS
The depositor's hits bear a star; ? = inconclusive; / = no result given. Hits are enriched below; roughly 2.8% of the tested compounds scored in any of these assays.

SMILES | dFosB act | SIRT5 block | PglD inh | PvdQ inh | CDK5 inh | FGF22 binding
CC(=O)Nc1ccccc1OCC(=O)NCC(F)(F)F | -6 | -2 | / | -3 | 0 | 44*
CC(=O)Nc1ccc(S(=O)(=O)N2CCN(c3cnn(C)c(=O)c3Cl)CC2)cc1 | -4 | -4 | 15 | -17 | -4 | 43*
CCCn1nc(C(=O)OCC(=O)Nc2cccc(S(N)(=O)=O)c2)c2ccccc2c1=O | -21 | -1 | 2 | -3 | -1 | 0
CC1Nc2ncnc(N3CCc4ccccc4C3)c2N(Cc2ccc(Cl)cc2)C1=O (stereo not drawn) | ? | -1 | -4 | -14 | 0 | /
O=C(Nc1ccc(Cl)cn1)c1ccccc1[N+](=O)[O-] | 3 | 0 | -4 | -1 | 1 | 43*
CC(NC(=O)CN(C)S(=O)(=O)c1cnc[nH]1)c1ccccc1 (stereo not drawn) | 1 | 0 | / | 6 | -1 | 44*
COc1ccc(NC(=O)N2CCN(S(C)(=O)=O)CC2)cc1 | -6 | -3 | / | -17 | -3 | 43*
O=[N+]([O-])c1ccccc1S(=O)(=O)Nc1nc2ccccc2s1 | -1 | -1 | -7 | -4 | -1 | 1
CC(C)NC(=O)Nc1ccc2c(c1)C(=O)N([C@@H](C)CO)C[C@@H](C)[C@H](CN(C)C(=O)NC(C)C)OCCCC[C@H](C)O2 | / | 1 | 1 | / | / | 1
COc1ccc(S(=O)(=O)Nc2ccc3c(c2)CC(=O)N([C@H](C)CO)C[C@@H](C)[C@@H](CN(C)C(=O)Nc2ccc(F)cc2)O3)cc1 | / | / | 2 | / | / | 0
C[C@@H]1CN([C@@H](C)CO)C(=O)Cc2cc(NS(=O)(=O)c3ccc(F)cc3)ccc2O[C@@H]1CN(C)CC1CCCCC1 | / | 14 | 6 | / | / | 0
C[C@@H]1CN([C@H](C)CO)C(=O)c2cc(-c3ccccc3)cnc2O[C@@H]1CN(C)C(=O)c1ccccn1 | / | 4 | 2 | / | / | -1
Cc1ccccc1C(=O)NC(=S)Nc1ccc(Cc2ccncc2)cc1 | -20 | / | -7 | -10 | 1 | /
C[C@H](CO)N1C[C@H](C)[C@@H](CN(C)C(=O)C2CCCCC2)Oc2cc(C3=CCCCC3)ccc2S1(=O)=O | / | 10 | -2 | / | / | 0
COc1ccc([C@H]2C[C@@H](O)[C@H](n3cc(COC(=O)c4ccccc4)nn3)CN2C(=O)c2cccs2)cc1 | / | / | 0 | / | / | 43*
CCCNC(=O)C(Cc1ccc(OC)cc1)NC(=O)c1ccc(Cl)cc1 (stereo not drawn) | -11 | / | -1 | -14 | 2 | 0
O=C1SCCN1N=Cc1ccc([N+](=O)[O-])o1 | 5 | 22* | -4 | -6 | 0 | 0
O=[N+]([O-])c1ccc(-c2nc3ccc([N+](=O)[O-])cc3[nH]2)cc1 | 0 | / | 4 | 18 | -1 | /
O=C1CCCN1c1nccs1 | 3 | 3 | / | 17 | 2 | 44*
C[C@H]1CN([C@@H](C)CO)C(=O)c2cc(NC(=O)CCN3CCOCC3)ccc2O[C@H]1CN(C)C(=O)Nc1ccc2c(c1)OCO2 | / | 20* | 10 | / | / | 0
O=C(Nc1cccc(Cl)c1)N1C[C@H]2[C@@H](c3ccccc31)[C@H](CO)N2Cc1ccccc1Cl | / | 2 | 0 | / | / | 84*
Cc1nc2c(-c3ccc(Cl)cc3)c(C)[nH]n2c(=O)c1Cc1ccccc1 | -3 | 17* | / | 5 | 0 | 0
Cn1c(N)c(C(=O)CSc2nnc(C3CC3)n2N)c(=O)n(C)c1=O | -12 | 19* | 2 | -10 | -1 | 0
c1cncc(-c2ccnc3ncnn23)c1 | -1 | -4 | / | -9 | -1 | 43*
COCC(=O)Oc1c(S(=O)(=O)c2ccc(C)cc2)c(C)nn1-c1ccccc1 | 14 | / | -2 | 34* | 0 | /
SMILES | dFosB act | SIRT5 block | PglD inh | PvdQ inh | CDK5 inh | FGF22 binding
COc1ccc(NC(=S)N2CCN(Cc3ccccc3)CC2)cc1 | -7 | 94* | / | -11 | -5 | 0
COc1cccc(-c2cc(C(=O)NCC3CCCO3)c3cc(Br)cc(C)c3n2)c1 (stereo not drawn) | -12 | 17* | 0 | -12 | 1 | 0
O=C(C[C@@H]1C[C@H]2c3cc(NS(=O)(=O)c4ccc(F)cc4)ccc3O[C@H]2[C@@H](CO)O1)N1CCCCC1 | / | 2 | 0 | / | / | 0
CO[C@H](CN(C)S(=O)(=O)c1ccccc1)[C@H](C)CN(C(=O)Nc1ccccc1F)[C@H](C)CO | / | -1 | 2 | / | / | 0
COC(=O)/C=C1/C(=O)N/C(=N\c2nc(C)cc(C)n2)N1c1ccc(OC)cc1 | 5 | 0 | / | -15 | 3 | 44*
COc1ccccc1CN1C[C@@H]2N[C@H](C1)C2c1ccc(/C=C/c2ccccc2)cc1 (stereo partly drawn) | / | 3 | / | / | / | /
CCCNC(=O)[C@H]1[C@H](CO)[C@H]2Cn3c(ccc(-c4ccc(OC)cc4)c3=O)[C@H]2N1CC | / | -16 | / | / | / | /
COc1ccc(N2c3ccccc3CN(Cc3ccccc3)CC2Cc2cc(OC)c(OC)c(OC)c2)cc1 (stereo not drawn) | / | / | 0 | / | / | 44*
Cc1ccc(N2CC(C(=O)Nc3ccc(S(=O)(=O)Nc4nccs4)cc3)CC2=O)cc1C (stereo not drawn) | -11 | 18* | 1 | -2 | -1 | 0
Cc1ccc(C)c(NC(=O)Cn2cnc3c(oc4ccccc43)c2=O)c1 | -1 | -3 | -1 | -5 | -2 | 45*
C[C@@H]1CN([C@@H](C)CO)C(=O)CCCn2cc(nn2)CO[C@@H]1CN(C)C(=O)Nc1ccc(F)cc1 | / | 3 | -2 | / | / | 0
COc1ccc(NC(=O)c2cccnc2N2CCCCC2)cc1 | 3 | / | 2 | 1 | -2 | /
CCN(c1ccc(NC(=O)COC(=O)c2ccc(C)s2)cc1)C(C)C | -5 | -5 | 4 | -11 | 3 | 43*
O=C(c1ccncc1)N1C[C@@H]2N[C@H](C1)C2c1ccc(-c2cccnc2)cc1 (stereo partly drawn) | / | -5 | / | / | / | /
O=C(Nc1cc(S(=O)(=O)N2CCOCC2)ccc1N1CCOCC1)c1cc2c(s1)CCC2 | -1 | 17* | / | -3 | -1 | 0
O=C(C[C@H]1CC[C@H]2[C@@H](COC[C@H](O)CN2Cc2ccc(Cl)cc2)O1)NCCc1ccccc1 | / | -1 | 2 | / | / | 0
C[C@H](CO)N1C[C@H](C)[C@@H](CN(C)C(=O)C2CCC2)Oc2cc(C3=CCCC3)ccc2S1(=O)=O | / | -1 | 0 | / | / | 0
